Source: PubChem BioAssay (NCATS)
“And” between values parts separate entries of the source, which are not always exact repeats. Identical values can stand only once. A number with no mark means an inactive call. The source made the active and inactive calls. The call rests on the fitted dose curve; in most records, active means well fitted cell-killing curve with a large enough effect; inconclusive means small, poorly fitted or top-dose-only effect; inactive means flat fitted curve, though single readings scatter.

experiment: MultiTox-Fluor Cytotoxicity Assay - LYMP1-003 - Live Cells (AID 962); conditions: LYMP1-003 lymphoblastoid cells, MultiTox-Fluor live-cell protease fluorescence; series mostly up to 92.2 µM; activity change, negative = fewer live cells: at the top concentration;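 on activity change, negative = fewer live cells: 0% = DMSO only and full loss = 92 µM tetraoctylammonium bromide; cytotoxic hits lower the live-cell protease signal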
From the text: NIH Chemical Genomics Center [NCGC]
NIH Molecular Libraries Screening Centers Network [MLSCN]
National Institutes of Environmental Health Sciences [NIEHS]
National Toxicology Program [NTP]
We have developed a 1536-well cell-based assay for quantitative high throughput screening (qHTS) against a number of cell lines to determine in vitro cytotoxicity of small molecules. This particular assay uses a human lymphoblastoid cell line (LYMP1-003) purchased from Coriell Institute.
NCGC Assay Protocol Summary:
The MultiTox-Fluor Cytotoxicity Assay (Promega) is a homogeneous method to simultaneously measure the relative number of live and dead cells in culture by detecting changes in cell membrane integrity. There are two fluorogenic peptide substrates in the assay reagent. Viable cells are determined when the cell-permeant substrate (GF-AFC) enters the cell and is cleaved by protease from live cells resulting in liberated fluorophore. This live-cell protease activity restricted to viable cells is proportional to cell number. The dead cells are determined by using fluorogenic cell-impermeant peptide substrate (bis-AAF-R110) which cleaved by dead cell proteases leaking from damaged cell membrane.
Using the MultiTox-Fluor Cytotoxicity Assay, the relative number of live cells was measured in the lymphoblastoid cell line with complete culture medium following compound treatment for 16 hours. The assay was performed in opaque black Kalypsys 1536-well plates. In the screen, tetraoctylammonium bromide was used as positive control. Library compounds were measured for their ability to cause acute toxicity in the cell line, as reflected by a decrease in live cell protease activity, in a concentration-dependent manner. […] AC50 values were determined from concentration-response data modeled with the standard Hill equation.
qHTS protocol for MultiTox-Fluor Cytotoxicity assay
[Step] [Parameter] [Value] [Description]
1. Reagent; 5 uL; 2500 lymphoblastoid cells/well
2. Time; 5 hr; 37 C incubation
4. Controls; 23 nL; Tetraoctylammonium bromide 6.4pM to 92 uM
5. Time; 16 hr; 37 C incubation
6. Reagent; 5 uL; MuliTox-Fluor Assay reagent
7. Time; 60 min; Room Temperature
8. Detection; live-cell fluorescence (Ex/Em=405/510); EnVision plate reader
Keywords: cell viability, cytotoxicity, lymphoblastoid cell line, fluorescence, NTPHTS, NTPHTS_NCGC, NIEHS, EPA, DSSTox, MLSMR, MLSCN, NIH Roadmap, qHTS, NCGC
Potency means the concentration at half of the fitted maximal effect.

SMILES | activity change, negative = fewer live cells | Potency
C#CCO | -3.28% | 
ClC1=C(Cl)C2(Cl)C3C(Cl)C(Cl)CC3C1(Cl)C2(Cl)Cl (configuration not stated) | -27.7% | 
Oc1c(Br)c(Br)c(Br)c(Br)c1Br | 0.465% | 
C=CC(=O)OCC(CO)(COC(=O)C=C)COC(=O)C=C |  | 3.98 µM (active)
[CH3][Hg][Cl] |  | 20 µM (active)
Clc1ccc(C(c2ccc(Cl)cc2)C(Cl)Cl)cc1 | -1.4% | 
O=C(O)C1C(C(=O)O)C2(Cl)C(Cl)=C(Cl)C1(Cl)C2(Cl)Cl (configuration not stated) | -5.05% | 
O=Nc1ccc(Nc2ccccc2)cc1 |  | 6.31 µM (active)
N#CC(Cl)Cl | 3.21% | 
O=[N+]([O-])c1cc(C(F)(F)F)cc([N+](=O)[O-])c1Cl | -13.3% | 
CC(C)CC(C)Nc1ccc(Nc2ccccc2)cc1 (configuration not stated) |  | 50.1 µM (active)
N#CSCSC#N |  | 39.8 µM (active)
c1ccc2cc3c(cc2c1)-c1cccc2cccc-3c12 | -4% | 
O=C1C2(Cl)C3(Cl)C4(Cl)C(Cl)(Cl)C5(Cl)C3(Cl)C1(Cl)C5(Cl)C24Cl (configuration not stated) |  | 39.8 µM (active) and 50.1 µM (active)
Nc1ccccc1C(=O)OCCc1ccccc1 | 3.56% | 
C(=NC1CCCCC1)=NC1CCCCC1 | -9.13% | 
FC(F)(F)c1ccc(Cl)cc1 | -7.11% | 
CN(C)c1ccc(N=O)cc1 |  | 6.31 µM (active)
CC/C(=C(\c1ccccc1)c1ccc(OCCN(C)C)cc1)c1ccc(O)cc1 |  | 50.1 µM (active)
[Cd+2].[Cl-].[Cl-] | -14.7% | 
O=[N+]([O-])C(Br)Br | -20.6% | 
CC(=O)[O-].CC(=O)[O-].O.O.[Cd+2] | -3.99% | 
OC(c1ccc(Cl)cc1)(c1ccc(Cl)cc1)C(Cl)(Cl)Cl | -4.54% | 
COP(=O)(OC)O/C(=C\Cl)c1cc(Cl)c(Cl)cc1Cl | -6.29% | 
CCCCCCCCn1sccc1=O |  | 15.8 µM (active)
O=C(CCl)c1ccccc1 |  | 39.8 µM (active)
C[C@@H]1CC[C@@]2(OC1)O[C@H]1[C@@H](O)[C@H]3[C@@H]4CC[C@H]5C[C@@H](O[C@@H]6O[C@H](CO)[C@H](O[C@@H]7O[C@H](CO)[C@@H](O)[C@H](O[C@@H]8OC[C@@H](O)[C@H](O)[C@H]8O)[C@H]7O[C@@H]7O[C@H](CO)[C@@H](O)[C@H](O[C@@H]8O[C@H](CO)[C@@H](O)[C@H](O)[C@H]8O)[C@H]7O)[C@H](O)[C@H]6O)[C@H](O)C[C@]5(C)[C@H]4CC[C@]3(C)[C@H]1[C@@H]2C |  | 10 µM (active)
